Laboratory results as given in PubChem BioAssay (NCATS).
Records with an inconclusive call do not appear. Calls of active or inactive are those of the source. Calls follow the shape of the dose curve; as a rule, active = well fitted curve in the direction sought with a large enough effect; inconclusive = small, poorly fitted or top-dose-only effect, or another doubt; inactive = no such curve, though single readings can be large; an effect the other way counts as inactive or inconclusive. Where a SMILES comes first, the peptide text is derived from it. [ ]: non-standard residue; d: D form. 2Abz = Nc1ccccc1C(=O)O

Columns and labels:
HACAT = experiment: qHTS assay to identify novel small-molecules to repurpose for Merkel cell carcinoma treatment (AID 1296009); conditions: MCC and control cell lines, CellTiter-Glo viability, 72 h; at 44.8 µM (top of the series) unless noted; also: nearly all actives have a fitted effect of over 60% in size
How it was run: (§1)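 Cell viability measured by CellTiter-Glo following 72 hr compound treatment at 37 degree celsius, with NPC and MIPE libraries tested in 8- and 11-point concentration series.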

HEK293T = experiment: as above; conditions: MCC and control cell lines, CellTiter-Glo viability, 72 h; series mostly up to 44.8 µM
How it was run: as §1

NIH3T3 = experiment: as above; conditions: MCC and control cell lines, CellTiter-Glo viability, 72 h; at 44.8 µM (top of the series) unless noted
How it was run: as §1

C33A = experiment: Primary qHTS to identify gynecologic anti-cancer compounds using libraries of approved drugs and bioactive compounds (AID 1345084); conditions: Gynecologic cancer cell panel viability, ATPlite luminescence, 48 h; series mostly up to 57.5 µM; also: % is scaled to controls: 0 for no effect and ±100 for the full control effect; nearly all actives have a fitted effect of over 55% in size
How it was run: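 Cells, 1,000 per well, were allowed to settle for 16 h at 37 C before compound addition. Five concentrations were tested for 48 h, and viability was read by ATPlite luminescence after 15 min at room temperature.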

CC(O)C(O)/C=C/C=C/C(=O)O[C@@H]1C=C2COC(=O)[C@]2(O)[C@@]2(C)CCCC(C)(C)C12 (stereo partly drawn)
inactive: outcome (HACAT) inactive [at 17.4 µM] | Potency (HEK293T) | outcome (NIH3T3) inactive [at 17.4 µM] | Potency (C33A)

CC(C)(O)C1=CCC23COC(C2)C(O)(C(=O)O)CCC13 (stereo not drawn)
inactive: outcome (HACAT) | Potency (HEK293T) | outcome (NIH3T3) | Potency (C33A)

O=C1N(CC2CCCCN2)CCN1c1ccccc1 (stereo not drawn)
inactive: outcome (HACAT) inactive; activator | Potency (HEK293T) | outcome (NIH3T3) | Potency (C33A)

CCC[C@@H]1C[C@@H](C(=O)N[C@@H]([C@H]2O[C@H](SC)[C@H](O)[C@@H](O)[C@@H]2O)[C@@H](C)O)N(C)C1
inactive: outcome (HACAT) | Potency (HEK293T) | outcome (NIH3T3) | Potency (C33A)

CC1=C2C3OC(=O)C(C)C3(O)CCC2(C)CCC1=O (stereo not drawn)
inactive: outcome (HACAT) | Potency (HEK293T) | outcome (NIH3T3) | Potency (C33A)

O=C(O)CCc1cccc(O[C@@H]2O[C@H](CO)[C@@H](O)[C@H](O)[C@H]2O)c1O
inactive: outcome (HACAT) | Potency (HEK293T) | outcome (NIH3T3) | Potency (C33A)

CCC(C)C1NC(=O)C2CCCN2C(=O)C(C(C)C)NC(=O)c2ccccc2NC(=O)C(Cc2ccc(O)cc2)NC(=O)C(C)NC(=O)C(C(C)O)NC1=O (stereo not drawn) (cyclo([2Abz]VPITAY); configuration not given here)
inactive: outcome (HACAT) inactive [at 17.4 µM] | Potency (HEK293T) | outcome (NIH3T3) inactive [at 17.4 µM] | Potency (C33A)

C=C1CCC2C(C)(C)CC(=O)CC2(C)C1CCC(C)CCOC(C)=O (stereo not drawn)
inactive: outcome (HACAT) | Potency (HEK293T) | outcome (NIH3T3) | Potency (C33A)

CC(C)NC[C@H](O)COc1ccc(CCOCC2CC2)cc1
inactive: outcome (HACAT) | Potency (HEK293T) | outcome (NIH3T3) | Potency (C33A)

COc1cc(C2c3cc(O)c(OC)cc3CC(CO)C2CO)ccc1O (stereo not drawn)
inactive: outcome (HACAT) | Potency (HEK293T) | outcome (NIH3T3) | Potency (C33A)

CC1(C)CC2C(O)C3=C(CC(C)(O)C2C1)C(=O)OC3O (stereo not drawn)
inactive: outcome (HACAT) | Potency (HEK293T) | outcome (NIH3T3) | Potency (C33A)

C[C@H]1C[C@H]2[C@@H]3CCC4=CC(=O)C=C[C@]4(C)[C@@]3(F)[C@@H](O)C[C@]2(C)[C@@]1(O)C(=O)COP(=O)(O)O
inactive: outcome (HACAT) | Potency (HEK293T) | outcome (NIH3T3) | Potency (C33A)

COC1(CC(C)C)NC(=O)C(O)(Cc2ccccc2)NC1=O (stereo not drawn)
inactive: outcome (HACAT) | Potency (HEK293T) | outcome (NIH3T3) | Potency (C33A)

COC(=O)[C@H](CC1C=NC=N1)NCC12CC3CC(CC(C3)C1)C2 (stereo partly drawn)
inactive: outcome (HACAT) | Potency (HEK293T) | outcome (NIH3T3) | Potency (C33A)

C/C=C/C1=CC2=CC(=O)C(C)(O)C(OC(=O)c3c(C)cc(O)cc3O)C2CO1 (stereo not drawn)
inactive: outcome (HACAT) | Potency (HEK293T) | outcome (NIH3T3) | Potency (C33A)

CC(CCC1C(C(=O)O)=CC(=O)CC1(C)C)O[C@@H]1O[C@H](CO)[C@@H](O)[C@H](O)[C@H]1O (stereo partly drawn)
inactive: outcome (HACAT) | Potency (HEK293T) | outcome (NIH3T3) | Potency (C33A)

C/C1=C\C[C@H](O[C@@H]2O[C@H](CO)[C@@H](O)[C@H](O)[C@H]2O)/C(C)=C/[C@H]2OC(=O)[C@H](C)[C@@H]2CC1
inactive: outcome (HACAT) inactive [at 17.4 µM] | Potency (HEK293T) | outcome (NIH3T3) inactive [at 17.4 µM] | Potency (C33A)

CC1(C(=O)O)CCCC2(C)C1CCC13CC(CCC21)C1(CO)OC31 (stereo not drawn)
inactive: outcome (HACAT) | Potency (HEK293T) | outcome (NIH3T3) | Potency (C33A)

COC(=O)C1=C[C@@H](O)[C@@H](O)[C@H](O[C@@H]2O[C@H](COC(=O)/C=C/c3ccccc3)[C@@H](O)[C@H](O)[C@H]2O)C1
inactive: outcome (HACAT) inactive [at 17.4 µM] | Potency (HEK293T) | outcome (NIH3T3) inactive [at 17.4 µM] | Potency (C33A)

CNC(=O)O[C@H]1COc2ccc(N3CCN(C4COC4)CC3)cc2[C@@H]1NC(=O)c1ccc(F)cc1
inactive: outcome (HACAT) | Potency (HEK293T) | outcome (NIH3T3) | Potency (C33A)

NCc1c[nH]c(=S)n1C1CCc2c(F)cc(F)cc2C1 (stereo not drawn)
inactive: outcome (HACAT) | Potency (HEK293T) | outcome (NIH3T3) | Potency (C33A)

C=C1CCC[C@]2(C)C[C@]3(O)OC(=O)C(C)=C3C[C@@H]12
inactive: outcome (HACAT) | Potency (HEK293T) | outcome (NIH3T3) | Potency (C33A)

Cc1cn2c(N)c(Cl)cc(C(=O)NCC3CCN(CC(C)C)CC3)c2n1
inactive: outcome (HACAT) | Potency (HEK293T) | outcome (NIH3T3) | Potency (C33A)

O=C(NN1CCCCC1)c1nn(-c2ccc(Cl)cc2Cl)c(-c2ccc(C#Cc3ccc(C(F)(F)F)cc3)s2)c1CNS(=O)(=O)N1CCCC1
inactive: outcome (HACAT) | Potency (HEK293T) | outcome (NIH3T3) | Potency (C33A)

C#Cc1cnc2[nH]c(=O)n(C(CC)CC)c2n1
inactive: outcome (HACAT) | Potency (HEK293T) | outcome (NIH3T3) | Potency (C33A)

CCOC(=O)c1ccnc(CNCC(=O)N(CC)CCN(C)C)c1
inactive: outcome (HACAT) | Potency (HEK293T) | outcome (NIH3T3) | Potency (C33A)

C/C=C(\C)C(=O)O[C@@H](C)[C@H]1CC[C@]2(O)C3CCC4C[C@@H](OC5CC(OC)C(OC6CC(OC)C(OC7CC(OC)C(OC8OC(C)C(OC9OC(CO)C(O)C(O)C9O)C(OC)C8O)C(C)O7)C(C)O6)C(C)O5)CC[C@]4(C)C3[C@H](O)[C@@H](O)[C@]12C (stereo partly drawn)
inactive: outcome (HACAT) inactive [at 9.27 µM] | outcome (HEK293T) inactive [at 9.27 µM] | outcome (NIH3T3) inactive [at 9.27 µM] | activity change, negative = cytotoxicity (C33A) 19.4% [at 6.55 µM]
